Data from the supplement of paper PMC13172266.

What was measured:
Assay in all cases: cell proliferation relative to vehicle (% of vehicle); higher = less growth inhibition
Conditions in all cases: 72 h
[1] = system: U2932 TK216-resistant clone 2
Outline: (§1)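 Each of 348 targeted inhibitors was tested at 500 nM or 50 nM for 72 h on U2932 cells, both parental and two clones resistant to an ETS-targeting agent. Readout was by MTT with absorbance read on a Cytation 3. Proliferation appears as percent of proliferating cells relative to vehicle (DMSO).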

[2] = system: U2932 TK216-resistant clone 3
Outline: as §1

U2932 parental = system: U2932 parental
Outline: as §1

SMILES	cell proliferation ([1]; 50 nM)	cell proliferation ([1]; 500 nM)	cell proliferation ([2]; 50 nM)	cell proliferation ([2]; 500 nM)	cell proliferation (U2932 parental; 50 nM)	cell proliferation (U2932 parental; 500 nM)
NC(=O)c1ccc(I)c([N+](=O)[O-])c1 [Iniparib (BSI-201)]	107	98.2	105	103	97	102
c1cc(-c2cnn3cc(-c4ccc(OCCN5CCCCC5)cc4)cnc23)ccn1 [Dorsomorphin 2HCl]	113	98	119	108	110	98.3
O=C(O)C(Cc1c[nH]c2ccccc12)N1C(=O)c2ccccc2C1=O (centres undefined)	97.2	102	99.2	98	100	96.1
CC[C@@]1(O)C(=O)OCc2c1cc1n(c2=O)Cc2cc3cc(O)ccc3nc2-1 [(S)-10-Hydroxycamptothecin]	4.11	1.46	7.4	5.84	2.21	0.765
O=c1ncccn1[C@@H]1O[C@H](CO)[C@@H](O)[C@H]1O [Zebularine]	111	95.5	102	99.9	105	102
COc1ccc(-c2nc(N3CCOCC3)c3sc(CN(C)c4ncc(C(=O)NO)cn4)cc3n2)cn1	0.345	2.02	3.18	9.31	0.767	3.78
COc1cc2ncnc(Oc3ccc(CC(=O)Nc4cnn(C(C)C)c4)cc3)c2cc1OC	100	104	104	98.5	97.7	95.7
O=NN(CCCl)C(=O)NC1CCCCC1 [Lomustine]	112	103	111	105	101	114
Cc1ccc(NC(=O)c2ccc(CN3CCN(C)CC3)cc2)cc1Nc1nc(-c2cccnc2)cs1 [Masitinib (AB1010)]	95.6	83.5	100	86.2	92.5	92.7
Nc1ccccc1NC(=O)c1ccc(CNC(=O)OCc2cccnc2)cc1 [Entinostat (MS-275)]	104	74.8	88.2	66.7	93.2	66.2
CCCNC(=O)c1cn2ncnc(Nc3cc(C(=O)NC4CC4)ccc3C)c2c1C	104	98.2	105	103	103	98.7
O=C(CCCCCCC(=O)Nc1ccccc1)NO [Vorinostat (SAHA, MK0683)]	108	91.3	107	88.9	98.2	81.6
CCCCCCNC(=O)n1cc(F)c(=O)[nH]c1=O [Carmofur]	98.3	101	104	99.8	102	103
CN1CCN(CCCNc2ncc(Cl)c(-c3cc4c(C(=O)NC5CC5)cccc4s3)n2)CC1	101	86.5	98.2	99	95.3	100
Nc1cccc2c1CN(C1CCC(=O)NC1=O)C2=O (centres undefined) [Lenalidomide (CC-5013)]	107	98	102	96	98	99.7
NCC(=O)Nc1ccc(-n2nc(C(F)(F)F)cc2-c2ccc3c(ccc4ccccc43)c2)cc1	99.6	84.6	95.3	72.8	96.2	82.4
C[C@]1(c2nc3c(C(N)=O)cccc3[nH]2)CCCN1 [Veliparib (ABT-888)]	90.3	91.5	98.8	80.8	87	96.6
NC(=O)c1ccc(N(C(N)=O)c2c(F)cccc2F)nc1-c1ccc(F)cc1F	106	100	108	99.3	99.3	98.7
C[S+]([O-])c1ccc(-c2nc(-c3ccc(F)cc3)c(-c3ccncc3)[nH]2)cc1 (centres undefined)	109	101	93.4	94.4	106	101
COc1cc2c(cc1O)CC[C@@H]1[C@@H]2CC[C@]2(C)[C@@H](O)CC[C@@H]12 [2-Methoxyestradiol (2-MeOE2)]	105	102	103	83.4	99.8	54
C[C@H]1c2cccc(O)c2C(=O)C2=C(O)[C@]3(O)C(=O)C(C(N)=O)=C(O)[C@@H](N(C)C)[C@@H]3[C@@H](O)[C@@H]21 [Doxycycline Hyclate]	104	105	102	102	106	105
CCN(CC)CCCC(C)Nc1ccnc2cc(Cl)ccc12 (centres undefined) [Chloroquine Phosphate]	98.7	104	116	111	94.1	99.2
C[C@@H]1CCN(C(=O)CC#N)C[C@@H]1N(C)c1ncnc2[nH]ccc12	102	104	113	98.5	109	107
O=C1c2c(O)ccc(O)c2C(=O)c2c(NCCNCCO)ccc(NCCNCCO)c21 [Mitoxantrone]	12	5.19	16	15	18.8	8.11
